# According to the supplement of paper PMC8728848:
# Shown is part of a subset that was picked to be rich in the strongest signals.
# B1: Blon0732mut (Bifidobacterium longum) (protein)
# chain: MPTSEHKADDATRHLTLIPAPVTLEYTHGTALIGPLVTIEDADQSWETLPIEQLSDELRHRYGVTVLRRRTHGTVISLGLDSRLAHDEYTLDVSESEGIRVRGGGESGLRYGLQTLRQIIGQTSRAIPCLHIQDKPAFAVRAYSLDVTRGRVPTMEFLTWFVDQLALYKYNQFQLYVEHAFAFVELSEAWRGTDPLTAADITYLDEYCARRGIELVPSLATFGHMYMNLRTREHRGLGEFPEDADRPFSFIERMEHHTLNAADPKAHDFASRLIEEYAPLFRSKSFNIGGNETFDLGRGRSAQDAPEAGRDELYAGFVRDLCETLARHGRQPMLWADIALESPRTMDLLPGDITMLNWMYEPQIDESKIQTIATQGRRQFVCPAVRAWSRFFPDYAGAWLNTYHMALAGTKYDAEGMVVTDWGDYGHVNDPRLSVPGLCYGAQNAWNPIEIDAHEMNRRISALVYGDESGRIMDCLARIDSDGVSFPWDLAVQVLELEYGSGTGALNMDVAACMERSSGGKLTLDRTLGCDDARRRMLQWNRERIERRRDCDQVLRDCGDAFAGLDKGGLTAEFLSVMLDGQRLFNELGEELLALADGKDVGSGANRLAADLELWFERYRAQWLSVGRHAELARIAHVVWSLADILRRGAL
# Assays:
# Experiment in all cases: glycan array binding signal (z-score within array); higher = stronger binding
# Details in all cases: glycan notation: IUPAC condensed, linker removed
# [1] = target: Fuc(a1-2)Gal(b1-3)GalNAc(b1-3)Gal
# Summary of the method: (§1)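 Glycan array binding is given as a within-array Z-score, which can be read as non-binding when negative. The arrays, 3228 of them, came from the Consortium for Functional Glycomics database and were retained only where the protein sequence was available. Z-scores were averaged across arrays of the same protein sequence at different concentrations or buffers and across linkers.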
# [2] = target: Fuc(a1-2)Gal(b1-3)[Fuc(a1-4)]GlcNAc
# Summary of the method: as §1
# [3] = target: Fuc(a1-2)Gal(b1-3)[Fuc(a1-4)]GlcNAc(b1-3)[Gal(b1-4)GlcNAc(b1-6)]Gal(b1-4)Glc
# Summary of the method: as §1
# [4] = target: Fuc(a1-2)Gal(b1-4)GlcNAc(b1-3)Gal(b1-4)GlcNAc(b1-2)Man(a1-3)[Fuc(a1-2)Gal(b1-4)GlcNAc(b1-3)Gal(b1-4)GlcNAc(b1-2)Man(a1-6)]Man(b1-4)GlcNAc(b1-4)GlcNAc
# Summary of the method: as §1
# [5] = target: Fuc(a1-2)Gal(b1-4)[Fuc(a1-3)]GlcNAc(b1-3)Gal(b1-4)[Fuc(a1-3)]GlcNAc
# Summary of the method: as §1
# [6] = target: Fuc(a1-2)[Gal(a1-3)]Gal(b1-4)GlcNAc(b1-2)Man(a1-3)[Fuc(a1-2)[Gal(a1-3)]Gal(b1-4)GlcNAc(b1-2)Man(a1-6)]Man(b1-4)GlcNAc(b1-4)GlcNAc
# Summary of the method: as §1
# [7] = target: Fuc(a1-2)[Gal(a1-3)]Gal(b1-4)GlcNAc(b1-3)GalNAc
# Summary of the method: as §1
# [8] = target: Fuc(a1-2)[GalNAc(a1-3)]Gal(b1-3)GlcNAc(b1-6)GalNAc
# Summary of the method: as §1
# [9] = target: Fuc(a1-2)[GalNAc(a1-3)]Gal(b1-4)GlcNAc(b1-2)Man(a1-3)[Fuc(a1-2)[GalNAc(a1-3)]Gal(b1-4)GlcNAc(b1-2)Man(a1-6)]Man(b1-4)GlcNAc(b1-4)GlcNAc
# Summary of the method: as §1
# [10] = target: Fuc(a1-2)[GalNAc(a1-3)]Gal(b1-4)GlcNAc(b1-3)Gal(b1-4)GlcNAc(b1-3)Gal(b1-4)GlcNAc
# Summary of the method: as §1
# [11] = target: Fuc(a1-2)[GalNAc(b1-3)]Gal
# Summary of the method: as §1
# [12] = target: Fuc(a1-3)[GalNAc(b1-4)]GlcNAc
# Summary of the method: as §1
# [13] = target: Gal(a1-3)Gal(b1-4)GlcNAc(b1-2)Man
# Summary of the method: as §1
# [14] = target: Gal(a1-3)Gal(b1-4)GlcNAc(b1-2)Man(a1-3)[Gal(a1-3)Gal(b1-4)GlcNAc(b1-2)Man(a1-6)]Man(b1-4)GlcNAc(b1-4)GlcNAc
# Summary of the method: as §1
# [15] = target: Gal(a1-3)[Gal(a1-4)]Gal(b1-4)GlcNAc
# Summary of the method: as §1
# Gal(a1-4)Gal(b1-4)Glc = target: Gal(a1-4)Gal(b1-4)Glc
# Summary of the method: as §1
# [16] = target: Gal(b1-3)[Fuc(a1-4)]GlcNAc(b1-2)Man
# Summary of the method: as §1
# [17] = target: Gal(b1-3)[Fuc(a1-4)]GlcNAc(b1-3)Gal(b1-3)[Fuc(a1-4)]GlcNAc
# Summary of the method: as §1
# [18] = target: Gal(b1-4)GalNAc(a1-3)[Fuc(a1-2)]Gal(b1-4)GlcNAc
# Summary of the method: as §1
# Gal(b1-4)GlcNAc(b1-2)Man = target: Gal(b1-4)GlcNAc(b1-2)Man
# Summary of the method: as §1
# [19] = target: Gal(b1-4)GlcNAc(b1-6)GalNAc
# Summary of the method: as §1
# Gal(b1-6)Gal = target: Gal(b1-6)Gal
# Summary of the method: as §1
# Gal3S(b1-3)GalNAc = target: Gal3S(b1-3)GalNAc
# Summary of the method: as §1
# Gal3S(b1-4)GlcNAc = target: Gal3S(b1-4)GlcNAc
# Summary of the method: as §1
# [20] = target: Gal3S(b1-4)[Fuc(a1-3)]Glc6S
# Summary of the method: as §1
# [21] = target: Gal3S(b1-4)[Fuc(a1-3)]GlcNAc
# Summary of the method: as §1
# Gal4S6S(b1-4)GlcNAc = target: Gal4S6S(b1-4)GlcNAc
# Summary of the method: as §1
# [22] = target: GalNAc(b1-4)GlcNAc(b1-2)Man
# Summary of the method: as §1
# GalNAc(b1-4)GlcNAc6S = target: GalNAc(b1-4)GlcNAc6S
# Summary of the method: as §1
# [23] = target: GlcNAc(b1-2)Man(a1-3)[GlcNAc(b1-4)][GlcNAc(b1-2)Man(a1-6)]Man(b1-4)GlcNAc(b1-4)[Fuc(a1-6)]GlcNAc
# Summary of the method: as §1
# GlcNAc(b1-3)Fuc = target: GlcNAc(b1-3)Fuc
# Summary of the method: as §1
# [24] = target: GlcNAc(b1-3)Gal(b1-4)GlcNAc(b1-2)[GlcNAc(b1-3)Gal(b1-4)GlcNAc(b1-6)]Man(a1-6)[GlcNAc(b1-3)Gal(b1-4)GlcNAc(b1-2)Man(a1-3)]Man(b1-4)GlcNAc(b1-4)GlcNAc
# Summary of the method: as §1
# [25] = target: GlcNAc(b1-3)[GlcNAc(b1-4)][GlcNAc(b1-6)]GlcNAc
# Summary of the method: as §1
# [26] = target: GlcNAc(b1-4)GlcNAc(b1-4)GlcNAc
# Summary of the method: as §1
# [27] = target: GlcNAc(b1-6)Gal(b1-4)GlcNAc
# Summary of the method: as §1
# [28] = target: Man(a1-3)[Man(a1-6)]Man(b1-4)GlcNAc(b1-4)GlcNAc
# Summary of the method: as §1
# [29] = target: Neu5Ac(a2-3)Gal(b1-3)GalNAc(b1-4)[Neu5Ac(a2-8)Neu5Ac(a2-3)]Gal(b1-4)Glc
# Summary of the method: as §1
# [30] = target: Neu5Ac(a2-3)Gal(b1-3)GlcNAc
# Summary of the method: as §1
# [31] = target: Neu5Ac(a2-3)Gal(b1-3)GlcNAc(b1-4)Gal(b1-4)Glc
# Summary of the method: as §1
# [32] = target: Neu5Ac(a2-3)Gal(b1-3)[Fuc(a1-4)]GlcNAc(b1-3)Gal(b1-3)[Fuc(a1-4)]GlcNAc
# Summary of the method: as §1
# [33] = target: Neu5Ac(a2-3)Gal(b1-3)[Fuc(a1-4)]GlcNAc(b1-3)Gal(b1-4)[Fuc(a1-3)]GlcNAc
# Summary of the method: as §1
# [34] = target: Neu5Ac(a2-3)Gal(b1-4)[Fuc(a1-3)]GlcNAc(b1-3)GalNAc
# Summary of the method: as §1
# [35] = target: Neu5Ac(a2-3)Gal(b1-4)[Fuc(a1-3)]GlcNAc(b1-6)[Gal(b1-3)]GalNAc
# Summary of the method: as §1
# [36] = target: Neu5Ac(a2-6)Gal(b1-4)GlcNAc(b1-3)Gal(b1-4)[Fuc(a1-3)]GlcNAc(b1-3)Gal(b1-4)[Fuc(a1-3)]GlcNAc
# Summary of the method: as §1
# [37] = target: Neu5Ac(a2-6)Gal(b1-4)GlcNAc(b1-6)[Gal(b1-3)]GalNAc
# Summary of the method: as §1
# [38] = target: Neu5Gc(a2-3)Gal(b1-3)GlcNAc
# Summary of the method: as §1
# Neu5Gc(a2-3)Gal(b1-4)Glc = target: Neu5Gc(a2-3)Gal(b1-4)Glc
# Summary of the method: as §1
binder,measurement,setting,value
B1,glycan array binding signal (z-score),[1],-1.26
same,glycan array binding signal (z-score),[2],0.087
same,glycan array binding signal (z-score),[3],-0.87
same,glycan array binding signal (z-score),[4],-0.325
same,glycan array binding signal (z-score),[5],0.489
same,glycan array binding signal (z-score),[6],-0.864
same,glycan array binding signal (z-score),[7],-0.533
same,glycan array binding signal (z-score),[8],-0.809
same,glycan array binding signal (z-score),[9],0.397
same,glycan array binding signal (z-score),[10],0.035
same,glycan array binding signal (z-score),[11],0.44
same,glycan array binding signal (z-score),[12],1.89
same,glycan array binding signal (z-score),[13],-0.505
same,glycan array binding signal (z-score),[14],0.086
same,glycan array binding signal (z-score),[15],5.9
same,glycan array binding signal (z-score),Gal(a1-4)Gal(b1-4)Glc,2.6
same,glycan array binding signal (z-score),[16],-0.411
same,glycan array binding signal (z-score),[17],-0.751
same,glycan array binding signal (z-score),[18],0.345
same,glycan array binding signal (z-score),Gal(b1-4)GlcNAc(b1-2)Man,1.31
same,glycan array binding signal (z-score),[19],0.168
same,glycan array binding signal (z-score),Gal(b1-6)Gal,-0.313
same,glycan array binding signal (z-score),Gal3S(b1-3)GalNAc,1.16
same,glycan array binding signal (z-score),Gal3S(b1-4)GlcNAc,-0.019
same,glycan array binding signal (z-score),[20],4.3
same,glycan array binding signal (z-score),[21],3.42
same,glycan array binding signal (z-score),Gal4S6S(b1-4)GlcNAc,2.26
same,glycan array binding signal (z-score),[22],0.028
same,glycan array binding signal (z-score),GalNAc(b1-4)GlcNAc6S,-0.46
same,glycan array binding signal (z-score),[23],-0.15
same,glycan array binding signal (z-score),GlcNAc(b1-3)Fuc,-1.38
same,glycan array binding signal (z-score),[24],3.03
same,glycan array binding signal (z-score),[25],5.26
same,glycan array binding signal (z-score),[26],-0.223
same,glycan array binding signal (z-score),[27],0.074
same,glycan array binding signal (z-score),[28],-0.261
same,glycan array binding signal (z-score),[29],3.81
same,glycan array binding signal (z-score),[30],-0.428
same,glycan array binding signal (z-score),[31],0.176
same,glycan array binding signal (z-score),[32],-0.898
same,glycan array binding signal (z-score),[33],-0.002
same,glycan array binding signal (z-score),[34],2.5
same,glycan array binding signal (z-score),[35],0.262
same,glycan array binding signal (z-score),[36],2.6
same,glycan array binding signal (z-score),[37],0.982
same,glycan array binding signal (z-score),[38],-0.667
same,glycan array binding signal (z-score),Neu5Gc(a2-3)Gal(b1-4)Glc,2.58
